Experimental data taken from ChEMBL document CHEMBL4513216, “Probing the Open Global Health Chemical Diversity Library for Multistage-Active Starting Points for Next-Generation Antimalarials” (ACS Infect Dis, 2020).
Out of some 68,000 compounds screened, about 2,700 (4%) showed an effect of 50% or more. The entries come from a sample that favours strong results as a whole.

What follows are molecules tested on Plasmodium berghei (assay: Screen against P. berghei liver stage (PbLuc), transformed with Luciferase, at 2uM). Conditions: tested at 2 uM.
Assay type: functional, HepG2
With `CSCCC(NC(N)=O)C(=O)NCc1c(C)nn(-c2ccccc2)c1C` (stereo not drawn) the INHIBITION was -58.01%.
`Cc1cc(C)n(C2CCN(Cc3c(-c4cc(C)on4)nn(C)c3Cl)C2)n1` (stereo not drawn) gave an INHIBITION of -11.77%.
With `COc1cccc(-c2noc(C3CCN(Cc4cccs4)C3)n2)c1` (stereo not drawn) the INHIBITION was 11.1%.
Molecule `O=C(c1ccccc1-c1ccccc1)N1C[C@@H]2CNC[C@]2(C(=O)O)C1` has an INHIBITION of 19.13%.
In the case of `CCn1nc(C)c(CNC(=O)c2nnc3ccccc3n2)c1C`, the INHIBITION is reported as 70.37%.
With `Cc1cccc(-c2ccc(C(=O)NCC3CCCO3)c(=O)[nH]2)c1` (stereo not drawn) the INHIBITION was 57.77%.
Work on `Cc1cccc(N(CCC(N)=O)CC(=O)Nc2ccccc2)c1` yielded an INHIBITION of 50.31%.
`Cc1noc(C)c1CN1CCC2(CC1)NC(=O)CC2c1ccncc1` (stereo not drawn) gave an INHIBITION of -12.36%.
For `Fc1cccc(N2CCCC3(CN(Cc4cccnc4)CCO3)C2)c1` (stereo not drawn), the INHIBITION was -18.59%.
`NCCn1cc(C(=O)NCc2ccccc2-n2cccn2)nn1` showed an INHIBITION of 28.67%.
`CC(CNC(=O)N1CCN(c2cnccn2)CC1)Cc1cccs1` (stereo not drawn) was tested, and the INHIBITION was 17.75%.
In the case of `CCc1nsc(N2CCCN(C(=O)COc3ccccc3)CC2)n1`, the INHIBITION is reported as -26.86%.
With `COCCNC(=O)CCNc1ccc(Cl)cn1` the INHIBITION was 33.64%.
With `Cc1ccc(CN2CCOC(C)(c3cnn(C)c3)C2)cc1` (stereo not drawn) the INHIBITION was 21%.
For `CC(C)c1ccc(OCCC(=O)N2CCCC(C(N)=O)C2)cc1` (stereo not drawn), the INHIBITION was 52.47%.
Molecule `Cc1nccn1CCC1CCN(C(C)C)CC1` has an INHIBITION of 4.53%.
`COc1cc(C(C)=O)ccc1OC12CCCN(CC1)C2` (stereo not drawn) gave an INHIBITION of -18.6%.
`CC(C(=O)N1CCN(C(=O)c2ccc(F)cc2)CC1)n1ccnc1` (stereo not drawn) showed an INHIBITION of 54.41%.
With `Cc1occc1C(=O)N1CCOCC2(CCN(C3CCOCC3)C2)C1` (stereo not drawn) the INHIBITION was 30.46%.
In the case of `Cc1oc(C(=O)O)cc1S(=O)(=O)Nc1cccc(-n2nccc2C)c1`, the INHIBITION is reported as 37.15%.
In the case of `Cc1cc2nc(C(C)C)cc(N(C)CC3CCN(C(C)C)C3)n2n1` (stereo not drawn), the INHIBITION is reported as 5.93%.
Work on `c1c[nH]c(-c2cn(CCSc3cnn[nH]3)nn2)n1` yielded an INHIBITION of 11.19%.
`CCc1nc(CN2CCCN(c3ncnc4ccsc34)CC2)no1` showed an INHIBITION of 80%.
Molecule `C[S+]([O-])c1nncn1CC(=O)c1ccc2c(c1)CCO2` (stereo not drawn) has an INHIBITION of -0.75%.
Molecule `COc1cc(C(=O)NS(=O)(=O)c2cccc(C#N)c2)cc(OC)c1C` has an INHIBITION of -15.28%.
In the case of `O=C(NCc1cc[nH]n1)NCC(c1ccco1)N1CCCC1` (stereo not drawn), the INHIBITION is reported as -4.1%.
With `O=C(CCc1ccc(-c2ccccc2)[nH]1)N1CCCC(n2ccnc2)C1` (stereo not drawn) the INHIBITION was -13.92%.
In the case of `CCCc1nccn1-c1ccc(C(C)O)cc1` (stereo not drawn), the INHIBITION is reported as 10.23%.
In the case of `CS(=O)(=O)c1cccc(S(=O)(=O)NC(=O)CCC2CCCCC2)c1`, the INHIBITION is reported as -10.29%.
Work on `CSCc1noc(CN2CC(Cc3ccccc3)CC2=O)n1` (stereo not drawn) yielded an INHIBITION of 6.75%.
With `O=C(NCc1cnc2n1CCN(Cc1ccoc1)C2)c1ccno1` the INHIBITION was 42.64%.
Molecule `CN(C)CCNC(=O)c1cc(-c2cnc(N(C)C)nc2)cn1CC1CC1` has an INHIBITION of 8.88%.
For `O=C(NCc1ccccn1)NCC(c1ccco1)N1CCCC1` (stereo not drawn), the INHIBITION was 53.61%.
`CC(C(=O)NC1CCN(C)CC1)n1nc(C(F)(F)F)c(Cl)c1C1CC1` (stereo not drawn) was tested, and the INHIBITION was -4.77%.
In the case of `COC(=O)C1CCCN1CC(=O)NCc1ccc(OCC(N)=O)cc1` (stereo not drawn), the INHIBITION is reported as -6.33%.
In the case of `COc1ccnc(N2CCN(C(=O)CN3CCOCC3)CC2)n1`, the INHIBITION is reported as -19.35%.
Work on `Cc1cc(C(=O)N2CCN(c3ccncc3Cl)CC2)n(C)n1` yielded an INHIBITION of 64.35%.
In the case of `Cc1noc(NC(=O)c2ccc(Br)cc2)n1`, the INHIBITION is reported as -43.47%.
In the case of `Brc1cnc(NCCCOC2CCOCC2)nc1`, the INHIBITION is reported as 21%.
For `Cc1ccccc1CS(=O)(=O)CC(=O)N(C)Cc1ccccc1F`, the INHIBITION was -38.35%.
Molecule `O=c1[nH]c2cn(-c3cccc(Cl)c3)c(=O)n2n1Cc1cccc(F)c1` has an INHIBITION of 42.62%.
For `COc1cc(CN2CCC(COCc3ccccc3)CC2)cc(OC)c1`, the INHIBITION was 55.25%.
With `CCOCC(=O)NCc1cc(C2CC2)n(C2CCCC2)n1` the INHIBITION was 6.9%.
Work on `Cc1cc(CN(C)C2CCCN(Cc3noc(C)n3)C2)on1` (stereo not drawn) yielded an INHIBITION of -2.71%.
With `CC(C)c1nnc(NC(=O)CCC(=O)NCC2CCCO2)s1` (stereo not drawn) the INHIBITION was 4.39%.
Work on `CC(C)(C)OC(=O)N1CCC(NCc2cnn(C(C)(C)C)c2)CC1` yielded an INHIBITION of -13.89%.
`Cc1cccc(N2CC3(COCCN(c4ccncn4)C3)OCC2=O)c1` (stereo not drawn) was tested, and the INHIBITION was 7.33%.
Work on `CCS(=O)(=O)NCc1nc(C)cc(N2CCCC2)n1` yielded an INHIBITION of 53.61%.
Work on `Cc1noc(C)c1CCC(=O)N1CCn2cccc2C1C` (stereo not drawn) yielded an INHIBITION of -39.01%.
`Cc1cnn(CC2CCCN2C(=O)Cc2n[nH]c3ccccc23)c1` (stereo not drawn) was tested, and the INHIBITION was 3.9%.
In the case of `Cc1nn(C)c(C)c1C(=O)N1CCN(c2ccncc2Cl)CC1`, the INHIBITION is reported as 4%.
For `Cc1cnn(CCNCc2cccnc2)c1`, the INHIBITION was 0.9%.
Molecule `Cc1cc(C(=O)N2CCC(Nc3cccnc3)CC2)c(C)s1` has an INHIBITION of 22.36%.
